What all share (assay): NCI-60 one-dose screen, 48 h (100 = growth as untreated, 0 = no growth, -100 = all killed)
What all share (details): 10 µM unless noted

Experiment [1] relates to SK-MEL-2 melanoma.
For experiment [2], the system named is EKVX NSCLC.
Experiment [3] concerns SN12C renal.
Experiment [4] has as its system UO-31 renal.
For experiment [5], the system named is TK-10 renal.
Experiment [6] concerns ACHN renal.
In experiment [7] the test system is CAKI-1 renal.
Experiment [8] has as its system CCRF-CEM leukemia.
Experiment [9] relates to MOLT-4 leukemia.
Experiment [10] concerns A498 renal.

The results in this text go back to PubChem BioAssay (NCI).

Compounds without any hit were thinned out: in the full panel of roughly 83,000, 20% have a hit.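 Step 1: grow cells in 96-well plates. Step 2: add test compound at a single concentration. Step 3: incubate 48 h. Step 4: record percent growth.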 A number with no mark means an inactive call. Calls of active or inactive are those of the source. How the source made its calls: active means growth percent below 10; inactive means the rest.

Consider `Cc1cc(Br)ccc1-n1cc(C#N)c(N)c1C(=O)c1ccc(Br)cc1`, for which the growth in experiment [1] was 108%; in experiment [2] it was 97.8%; in experiment [3], 110%; in experiment [4] it was 80.1%; in [5], 87%; in experiment [6] it was 97.2%. Moreover, the growth in experiment [7] is 91.6%; in experiment [8] it was 96.6%; in [9], 108%.

On to `Cc1ccccc1N1CCN(C2=C(Cl)C(=O)c3ncccc3C2=O)CC1`, for which the growth in experiment [1] is 81.1%; in experiment [2], 95.4%; in [3] it was 70.1%; in [4], 2.66% (active); in experiment [5] it was 68.7%; in experiment [6], -22.6% (active). Also, the growth in [7] is 25.4%; in [8], 0.314% (active); in experiment [9] it was 10.4%.

`CS(=O)(=O)c1nccc(-c2c(-c3cccc(OCc4ccc(Cl)c(C(F)(F)F)c4)c3)nc3sccn23)n1`: the growth is 107% in experiment [1]; 78.9% in experiment [2]; 74.7% in [3]; 0.98% (active) in experiment [4]; 112% in experiment [5]; 71.9% in [6]. Also, the growth in experiment [7] was 73.7%; in [8] it was 13.2%; in experiment [9] it was 9.69% (active).

As for `CCOC(=O)c1cccc(NC2=C(Cl)C(=O)c3nc(C)ccc3C2=O)c1`, the growth in experiment [1] is 105%; in experiment [2] it was 92.1%; in [3], 95.5%; in [4], 93.1%; in experiment [5] it was 119%; in [6] it was 96.1%. In addition, the growth is 108% in [7], 15% in [8] and 48.5% in experiment [9].

As to `CCC(=C(c1ccc(OCCN(C)C)cc1)c1ccc(OCCN(C)C)cc1)c1ccc(Cl)cc1`, the growth in experiment [1] was -41.8% (active); in [2], 7.78% (active); in experiment [3] it was -33.2% (active); in experiment [4], -71.9% (active); in [5], 60.2%; in experiment [6], -78.5% (active). In addition, the growth was -53.6% (active) in [7], -50.8% (active) in experiment [8] and -50.2% (active) in [9].

Turning to `CN1c2ccccc2Sc2cc(/C=N/Nc3ccnc4cc(Cl)ccc34)ccc21`, the growth in [1] was 98.3%; in [2] it was 94.2%; in experiment [3], 95.7%; in experiment [4] it was 84%; in experiment [5], 115%; in experiment [6], 109%. For the same compound, the growth in experiment [7] is 103%; in [8], 56.2%; in [9], 82.4%.

With `C1=CC(c2nn3c(-c4ccccc4)nnc3s2)=Cc2ccccc2O1`, the growth in experiment [1] is 74.7%; in experiment [2], 88.5%; in [3] it was 78.9%; in experiment [4], 53.4%; in [5], 116%; in experiment [6] it was 76.7%. Besides, the growth in [7] was 47.6%; in experiment [10], 67.5%; in experiment [8], 27.9%; in experiment [9] it was 39.2%.

Consider `CN1CCN(Cc2ccc(/C=N/Nc3ccnc4cc(Cl)ccc34)cc2)CC1`, for which the growth was 113% in experiment [1]; 82.6% in experiment [2]; 87.9% in [3]; 78.8% in experiment [4]; 162% in [5]; 90.5% in [6]. The growth in experiment [7] is 77.5%; in experiment [10] it was 111%; in experiment [8] it was 56.9%; in experiment [9], 63.1%.

On to `C=CCSC1=NC2C(N(CC)C(=O)N2CC)N1/N=C/C=C/c1ccccc1OC` (stereo not given), for which the growth in experiment [1] was 98.7%; in experiment [2], 83.7%; in experiment [3], 97.5%; in experiment [4], 68.3%; in experiment [5], 122%; in experiment [6], 74.7%. Also, the growth in [7] was 49.5%; in experiment [10], 55.1%; in experiment [8], 63.5%; in [9], 70.6%.

As for `CCOC(=O)c1c(NC(=O)c2ccc(C(F)(F)F)cc2)sc2c(CN3CCN(C)CC3)c(O)ccc12`, the growth in experiment [1] is 44.8%; in experiment [2] it was 21.5%; in experiment [3], -75.7% (active); in experiment [4], -93.6% (active); in [5], -71.2% (active); in experiment [6] it was -89.4% (active). Also, the growth was -66% (active) in [7], -24.6% (active) in experiment [8] and -36.5% (active) in experiment [9].

Take `CSc1ccc(/C(=N/N=C(N)N)c2ccc(F)cc2)cc1`: the growth was 48.6% in experiment [1]; 36.6% in experiment [2]; 36.9% in [3]; 30.5% in [4]; 39.1% in [5]; 35.8% in experiment [6]. Moreover, the growth in experiment [7] was 15.6%; in [8], 5.74% (active); in experiment [9], -2.76% (active).

On to `C#CCOc1ccc(-c2csc(NC(=O)C=C)n2)cc1NS(=O)(=O)c1cccc2c(N(C)C)cccc12`, for which the growth in experiment [1] was 69.4%; in [2], 66.1%; in experiment [3], 31.2%; in experiment [4] it was 21.9%; in [5], 63%; in experiment [6], 9.85% (active). Besides, the growth in [7] is 36.2%; in [8], 3.87% (active); in [9], 1.79% (active).

As to `C#C[C@]1(O)CC[C@H]2[C@@H]3CC=C4c5sc(Nc6cccc(F)c6)nc5CC[C@]4(C)[C@H]3CC[C@@]21C`, the growth in [1] was 27.8%; in [2] it was 25%; in [3] it was 45.6%; in [4], 17.1%; in experiment [5] it was 65.1%; in experiment [6] it was 35%. The growth in experiment [7] is 7.13% (active); in experiment [8], 8.66% (active); in experiment [9] it was 5.5% (active).
